The source of these data is publication PMC8384837, “Expanding the binding specificity for RNA recognition by a PUF domain”.

The target of the first experiment is PUM1 PUF domain R3-APR (Homo sapiens, UniProt Q14671 828-1176, C935A;R936P;Q939R). In words: yeast three-hybrid, YBZ-1, SC-Leu-His + 0.5 mM 3-AT, 4 days. As to conditions: tags: N-Gal4 AD-HA kept; label: inside an RPR1-promoter hybrid RNA with tandem MS2 sites; ssRNA. In outline:
(§1)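 Matching RNA elements and Pumilio-1 PUF domain libraries, randomized at the three base-contacting residues of every repeat, were co-expressed from a centromeric plasmid in strain YBZ-1 (LexA–MS2 coat fusion, HIS3 reporter). The repeat regions were PCR-amplified and Illumina-sequenced from cells grown four days on SC-Leu (input) or SC-Leu-His + 0.5 mM 3-AT (selection). The interaction score is the log change in variant frequency from input to selection. It is computed in log2, with a pseudocount of 1 for absent variants.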
In the case of “GGCUAGAACUAGUGGAUCCCCCGGCGCCCGGCGGCUCGAGCCCGGGUAAGUGUAAUUAGUCUGCAUGCCGCCGGGCGCCAUGCCUGCAGGUCGACUCUAGAAAACAUG”, the binding signal is 2.28 log2 enrichment (interaction score).
As to “GGCUAGAACUAGUGGAUCCCCCGGCGCCCGGCGGCUCGAGCCCGGGUAAGUGUAAGUAGUCUGCAUGCCGCCGGGCGCCAUGCCUGCAGGUCGACUCUAGAAAACAUG”, the binding signal was 1.67 log2 enrichment (interaction score).
Regarding “GGCUAGAACUAGUGGAUCCCCCGGCGCCCGGCGGCUCGAGCCCGGGUAAGUGUAAAUAGUCUGCAUGCCGCCGGGCGCCAUGCCUGCAGGUCGACUCUAGAAAACAUG”, the binding signal is 2.66 log2 enrichment (interaction score).

A further experiment concerns the target PUM1 PUF domain R3-GRC (Homo sapiens, UniProt Q14671 828-1176, C935G;Q939C). Described as above. The note with it: tags: N-Gal4 AD-HA kept; label: inside an RPR1-promoter hybrid RNA with tandem MS2 sites; ssRNA. In short, it runs like this:
as §1
Regarding “GGCUAGAACUAGUGGAUCCCCCGGCGCCCGGCGGCUCGAGCCCGGGUAAGUGUAAUUAGUCUGCAUGCCGCCGGGCGCCAUGCCUGCAGGUCGACUCUAGAAAACAUG”, the binding signal was 1.22 log2 enrichment (interaction score).
Regarding “GGCUAGAACUAGUGGAUCCCCCGGCGCCCGGCGGCUCGAGCCCGGGUAAGUGUAAGUAGUCUGCAUGCCGCCGGGCGCCAUGCCUGCAGGUCGACUCUAGAAAACAUG”, the binding signal was 0.66 log2 enrichment (interaction score).
Still for that read-out and setting: with “GGCUAGAACUAGUGGAUCCCCCGGCGCCCGGCGGCUCGAGCCCGGGUAAGUGUAAAUAGUCUGCAUGCCGCCGGGCGCCAUGCCUGCAGGUCGACUCUAGAAAACAUG” the figure was 3.23 log2 enrichment (interaction score).

A further experiment deals with PUM1 PUF domain R1-RRE (Homo sapiens, UniProt Q14671 828-1176, S863R;Q867E). The experiment is described as above. The note with it: tags: N-Gal4 AD-HA kept; label: inside an RPR1-promoter hybrid RNA with tandem MS2 sites; ssRNA. In short, it runs like this:
as §1
Turning to “GGCUAGAACUAGUGGAUCCCCCGGCGCCCGGCGGCUCGAGCCCGGGUAAGUGUAAAUGGUCUGCAUGCCGCCGGGCGCCAUGCCUGCAGGUCGACUCUAGAAAACAUG”, the binding signal is 2.12 log2 enrichment (interaction score).
Regarding “GGCUAGAACUAGUGGAUCCCCCGGCGCCCGGCGGCUCGAGCCCGGGUAAGUGUAAAUUGUCUGCAUGCCGCCGGGCGCCAUGCCUGCAGGUCGACUCUAGAAAACAUG”, the binding signal was 2.91 log2 enrichment (interaction score).
Still for that read-out and setting: to “GGCUAGAACUAGUGGAUCCCCCGGCGCCCGGCGGCUCGAGCCCGGGUAAGUGUAAAUCGUCUGCAUGCCGCCGGGCGCCAUGCCUGCAGGUCGACUCUAGAAAACAUG” belongs 3.92 log2 enrichment (interaction score).

For another experiment, the target named is PUM1 PUF domain R5-GSR (Homo sapiens, UniProt Q14671 828-1176, C1007G;R1008S;Q1011R). The description is as above. As to conditions: tags: N-Gal4 AD-HA kept; label: inside an RPR1-promoter hybrid RNA with tandem MS2 sites; ssRNA. In outline:
as §1
Consider “GGCUAGAACUAGUGGAUCCCCCGGCGCCCGGCGGCUCGAGCCCGGGUAAGUGUUAAUAGUCUGCAUGCCGCCGGGCGCCAUGCCUGCAGGUCGACUCUAGAAAACAUG”, for which the binding signal is 3.01 log2 enrichment (interaction score).
“GGCUAGAACUAGUGGAUCCCCCGGCGCCCGGCGGCUCGAGCCCGGGUAAGUGUCAAUAGUCUGCAUGCCGCCGGGCGCCAUGCCUGCAGGUCGACUCUAGAAAACAUG”: the binding signal is 5.07 log2 enrichment (interaction score).
In the case of “GGCUAGAACUAGUGGAUCCCCCGGCGCCCGGCGGCUCGAGCCCGGGUAAGUGUAAAUAGUCUGCAUGCCGCCGGGCGCCAUGCCUGCAGGUCGACUCUAGAAAACAUG”, the binding signal was 1.75 log2 enrichment (interaction score).
